Screening results deposited in PubChem BioAssay by several laboratories.
Rows were chosen to be rich in hits. Some 3.7% of all compounds tested hit in one or more screens of this group.
PfHsp90 yeast 2 = growth inhibition of yeast expressing Plasmodium Hsp90. S. cerevisiae expressing PfHsp90, BacTiter-Glo ATP, 48 h; yeast lacking PDR1 and PDR3 efflux regulators. hit rate 0.32% among 310,000. inhibition, % at 9.4 µM;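 active = every replicate shows inhibition above about 80%, whatever the replicate mean, limit read from the data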;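 also: 0% = DMSO neutral controls and 100% = 20 µM radicicol positive controls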
tim23-1 inh = tim23-1 yeast growth inhibition | S. cerevisiae tim23-1 growth, BacTiter-Glo luminescence, 24 h | inhibition, % at 20 µM | hit rate 1.3% among 330,000 | AID 463212;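 active = growth inhibition of the mutant yeast at or above 50%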;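 also: temperature-sensitive mutant grown at 25 °C; plate controls were DMSO-treated mutant yeast for no effect and medium wells lacking yeast for full effect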
TIM10 inh = growth inhibitors of TIM10 yeast strain; AID 463195; inhibition, % at 10 µM; hit rate 1.4% among 330,000; S. cerevisiae TIM10 strain growth, BacTiter-Glo luminescence, 24 h;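 active = inhibition of 40% or more at the single tested concentration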;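 also: wild-type TIM10 isogenic control strain grown at permissive 25 °C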
NLRP3 yeast inh = blocks the NALP3 inflammasome reconstituted in yeast; Yeast reconstituted NLRP3/ASC/caspase-1, beta-gal luminescence, 24 h; hit rate 0.39% among 330,000; inhibition, % at 10 µM;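 active = inhibition of 50% or more; inactive = inhibition below 50%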;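 also: plate controls were induced DMSO wells for no effect and uninduced yeast grown without galactose for full effect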
tim10-1 inh = tim10-1 yeast growth inhibition | AID 463190 | hit rate 2.2% among 330,000 | S. cerevisiae tim10-1 ts strain growth, BacTiter-Glo, 24 h | inhibition, % at 20 µM;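 active = inhibition of at least 40%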;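 also: mutant grown at 25 °C; 0% = DMSO wells with yeast and 100% = wells holding no yeast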
TIM10 conf = TIM10 yeast growth inhibition, confirmed; inhibition, % at 10 µM; AID 463215; shares compounds with TIM10 inh; S. cerevisiae tim10 strain growth, BacTiter-Glo luminescence, 24 h; hit rate 63% among 4,600;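 active = inhibition of yeast growth at or above a set limit in either of two replicates at 10 µM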;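 also: this counterscreen used the strain with wild-type TIM10; 0% = yeast with DMSO and 100% = medium wells lacking yeast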
tim23-1 confirm = confirmation of tim23-1 mutant yeast growth inhibitors; shares compounds with tim23-1 inh; S. cerevisiae tim23-1 growth, BacTiter-Glo luminescence, 24 h; inhibition, % at 20 µM; hit rate 83% among 4,400;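 active = inhibition above about 39% in either of two replicate wells at 20 µM, limit read from the data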;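 also: temperature-sensitive tim23-1 mutant grown at 25 °C; 0% = DMSO wells with yeast and 100% = medium wells without yeast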
* = called active by the depositor; x = no result shown.

SMILES | PfHsp90 yeast 2 | tim23-1 inh | TIM10 inh | NLRP3 yeast inh | tim10-1 inh | tim23-1 confirm | others
Oc1c(C=Nc2ccccc2)sc2ccccc12 | 22 | 66* | 40* | 40 | 33 | 62* | TIM10 conf=45*
C=CCN1c2ccc(Br)cc2C(=O)CS1(=O)=O | x | 58* | 35 | 13 | 34 | 54*
Cc1ccc(N=Nc2ccc(O)cc2)c(Br)c1 | 116* | 66* | 52* | 45 | -32 | -2 | TIM10 conf=71*
S=C(NNc1ccnc2cc(Cl)ccc12)Nc1ccccc1Cl | 21 | 56* | 40* | 17 | 40 | 34 | TIM10 conf=-22
COc1ccccc1C(=O)NC(CCSC)C(=O)Nc1ccc(C)c(S(=O)(=O)N2CCOCC2)c1 (stereo not drawn) | -2 | -1 | -6 | 5 | 0 | x
O=C(Cc1cnn(-c2ccccc2)c1)c1ccc(O)c(O)c1O | 3 | 29 | 11 | 13 | 29 | x
COc1ccc(/C(C)=N/NC(=O)CNC(=O)c2ccco2)cc1 | -15 | -6 | -5 | 7 | -4 | x
CCOC(=O)c1c(N)sc(C(=O)Nc2ccccc2)c1C | 46 | 55* | 41* | 45 | -8 | 68* | TIM10 conf=31
O=C(NCC1CCCO1)C1CCN(S(=O)(=O)N2CCCC2)CC1 (stereo not drawn) | 4 | -1 | -10 | -8 | -2 | x
C#CCOCCOCCOCCNc1nc(N2CCN(C(=O)CCCCCCCCCCNC(=O)[C@H](CCCCN)n3cc(CCO)nn3)CC2)nc(N2CCN(C(=O)CCCCCCCCCCNC(=O)[C@H](CCCCN)n3cc(C[C@@H](C)CC)nn3)CC2)n1 | x | 57* | 13 | 9 | 28 | 56*
COC(=O)C1=C[C@@H](C(=O)OC)[C@@H]2C3=C(C(=O)[C@@]2(C)NC(=O)c2ccccc2)[C@H](C)n2c(=O)n(C)c(=O)n2[C@@H]3C1 | -29 | 4 | 1 | 19 | -11 | x
Cc1ccc(/C(N)=N/OC(=O)Cc2ccccc2)cc1 | -15 | 28 | 40 | 14 | 33 | x
O=S(=O)(c1ccc2c(c1)C(O)c1ccccc1CC2)C(F)(F)F (stereo not drawn) | 7 | 63* | 24 | 24 | 34 | 45*
CNC(=S)Nc1cccc(S(=O)(=O)NCc2ccco2)c1 | x | 2 | -7 | 10 | -2 | x
CCCc1nn(-c2ccccc2)c2c1C(c1cccs1)C(C#N)=C(N)O2 (stereo not drawn) | 15 | 51* | 29 | 8 | 36 | 44*
COc1ccc(Nc2nc3ccccc3n3cnnc23)cc1Cl | 4 | 57* | 12 | 25 | 21 | 5
Cn1c(CSc2nc3ccc(Br)cc3[nH]2)nc2ccccc21 | 22 | 61* | 41* | 23 | 29 | 57* | TIM10 conf=28
COc1cccc(/C=N/n2c(N)nc3ccccc32)c1OC | -12 | 60* | 44* | 10 | 10 | 38 | TIM10 conf=45*
COc1ccc(-c2nnc(Sc3nc4ccccc4o3)c3ccccc23)cc1 | 15 | 52* | 42* | 19 | 27 | 42* | TIM10 conf=36*
CCOC(=O)/C(=C\c1cn(C)c2ccccc12)[N+](=O)[O-] | 7 | 54* | 25 | 3 | 27 | 58*
COc1ccc(NS(=O)(=O)c2cc(NC(=O)c3ccco3)ccc2N2CCCCC2)cc1 | 28 | 15 | 4 | -9 | 14 | x
O=C1[C@H]2CCC=C[C@H]2[C@H](c2cccc(Br)c2)N1Cc1ccccc1 | -49 | 58* | 37 | x | 31 | 53*
O=C(O)c1ccccc1C(=O)NC1CCCCNC1=O (stereo not drawn) | -17 | 15 | 0 | -4 | 0 | x
COc1cccc2sc3cc(NCc4ccc(C)o4)ccc3c(=O)c12 | -6 | 68* | 22 | 33 | -18 | 66*
COc1cccc(-c2nn(C)c3sc(C(=O)Nc4ccc5c(c4)OCCO5)cc23)c1 | -9 | 22 | 7 | 10 | 37 | x
SMILES | PfHsp90 yeast 2 | tim23-1 inh | TIM10 inh | NLRP3 yeast inh | tim10-1 inh | tim23-1 confirm | others
Cc1occc1-c1nnc(SCC(=O)N2CCCCC2C)o1 (stereo not drawn) | 11 | 7 | 10 | 2 | 9 | x
O=C(Nc1ccc2nsnc2c1)N1CCCCC1 | 9 | 5 | 6 | 15 | -4 | x
CNC(=S)N/N=C/c1cn(Cc2ccc(F)cc2)c2ccccc12 | -45 | 51* | 40* | 16 | 19 | 39* | TIM10 conf=49*
Nc1ccc(Cl)c(-c2nc3ncccc3o2)c1 | -9 | -1 | 8 | 14 | -1 | x
O=C(C[n+]1ccccc1)N/N=C/c1ccccc1F | -36 | 6 | -3 | 13 | -9 | x
COc1ccc(/C(N)=N/OC(=O)CCc2ccccc2)cc1 | -12 | 49 | 33 | 19 | 26 | x
O=C(N/N=C(\CC(=O)c1cccs1)C(F)(F)F)c1ccncc1 | 6 | 21 | 20 | 23 | 20 | x
COc1ccc(S(=O)(=O)N2CCOC2CNC(=O)C(=O)NCc2ccc(F)cc2)cc1OC (stereo not drawn) | -27 | 4 | 13 | -3 | -11 | x
CC(=O)SC(C[N+](=O)[O-])c1cn(C(C)=O)c2ccccc12 (stereo not drawn) | 124* | 89* | 80* | 9 | 27 | -76 | TIM10 conf=86*
CCOc1ccc(Nc2nc(N)nc(CSC(=S)N3CCN(c4ccccc4)CC3)n2)cc1 | 14 | 26 | 8 | 10 | 7 | x
CCOC(=O)C1C(=O)CC(C)(O)C(C(=O)OCC)C1c1cccc(OC)c1 (stereo not drawn) | 2 | 7 | 11 | -8 | 15 | x
CC1(C)C([N+](=O)[O-])C(c2ccc(F)cc2)NC(c2ccc(F)cc2)C1[N+](=O)[O-] (stereo not drawn) | -17 | 36 | 23 | -2 | 37 | x
Oc1ccc(/C=C/c2ccc3ccccc3n2)cc1 | 50 | 75* | 44* | 48 | 16 | 55* | TIM10 conf=47*
C/C=C/c1ccc(OCCOc2cc(C=O)ccc2OC)c(OC)c1 | 21 | 57* | 30 | 23 | 5 | 67*
CN1CCN(C(=S)NC(=O)c2ccccc2Br)CC1 | -82 | 14 | 5 | 8 | 8 | x
O=C1c2ccccc2C(=O)c2[nH]cnc21 | -9 | x | x | x | x | x
CNC(=O)c1cc(C(=O)c2ccccc2C(F)(F)F)c[nH]1 | 6 | 12 | 3 | 10 | -2 | x
CC(C)c1ccc(NC(=S)NCCc2c[nH]c3ccccc23)cc1 | -13 | 52* | 15 | 19 | 37 | 37
Cc1cc(NC(=O)c2ccco2)sc1C | 33 | 52* | 43* | 39 | 0 | 59* | TIM10 conf=27
Cc1cccc(NC(=O)COc2ccc(Br)cc2/C=N/O)c1 | 5 | 50* | 56* | 39 | 14 | 78* | TIM10 conf=61*
CCN(CC)S(=O)(=O)c1cccc(C(=O)NC2CCCCC2)c1 | -18 | 19 | 3 | 7 | 17 | x
COc1ccccc1-n1cnc2cc(NC(=O)c3ccco3)ccc21 | -3 | 56* | 44* | 34 | 27 | 68* | TIM10 conf=37*
O=C(N/N=C/C(Br)=C\c1ccccc1)c1cccs1 | x | 71* | 44* | 41 | -15 | 69* | TIM10 conf=40*
